# Compounds with a hit are over-represented: about 9.5% of the library has one in this group of screens.
# Tau ThT inhib: tau fibrillization inhibition (ThT binding). P10636. recombinant tau K18 P301L, heparin-induced fibrillization, ThT fluorescence. Potency, µM (highest dose often 57.4 µM), without a hit: at the top dose activity, negative = inhibition, most hits filed as inhibitors. hit rate 2.1% among 270,000. AID 1460; also: nearly all actives have a fitted effect of over 55% in size
# Target sequence (P10636 561-689 P618L limits assumed): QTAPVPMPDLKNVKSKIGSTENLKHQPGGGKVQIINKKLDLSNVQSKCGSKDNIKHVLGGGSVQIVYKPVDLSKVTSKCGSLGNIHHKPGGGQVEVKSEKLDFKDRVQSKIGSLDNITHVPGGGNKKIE
#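 Heparin-induced (20 uM) aggregation of recombinant human K18 P301L tau, 15 uM unlabeled with 0.24 uM labeled, pH 7 acetate buffer, 6 hr at 37 C with compound. Fibrils quantified by 30 uM ThT fluorescence after 1 hr ambient incubation.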
# Tau fluor cs: counter-screen for tau fibril formation inhibitors | Potency, µM (doses to about 57.7 µM), without a hit: at the top dose activity change, negative = decrease | hit rate 0.93% among 280,000 | tau K18 P301L Alexa594 fluorescence, heparin fibrillization; also: nearly all actives have a fitted effect of over 55% in size
#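 Human tau K18 P301L (15 uM unlabeled, 0.24 uM Alexa 594-labeled) in 100 mM sodium acetate pH 7 with 20 uM heparin, 6 hr at 37 C. ThT 30 uM added, 1 hr ambient; Alexa 594 FP and total fluorescence read at 555/632 nm.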
# ALDH1A1 inh: ALDH1A1 (human) enzyme inhibition; P00352; Purified ALDH1A1, NADH fluorescence, propionaldehyde substrate; Potency, µM (doses to about 75.3 µM), without a hit: top-dose activity, negative = inhibition, most hits filed as inhibitors; hit rate 7.3% among 220,000; active = well fitted inhibition curve with a large enough effect, not every such curve was filed as active; inconclusive = small, poorly fitted or top-dose-only effect, or another doubt; inactive = no such curve, though single readings can be large or run the other way;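 also: plate controls were no enzyme wells and a reference inhibitor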
# HPGD block: inhibitors of human 15-hydroxyprostaglandin dehydrogenase (HPGD). P15428. purified HPGD, NADH fluorescence kinetic, PGE2 substrate. Potency, µM, for the others: top-dose activity change, negative = inhibition, most hits filed as inhibitors. hit rate 4.3% among 150,000; active = well fitted inhibition curve with a large enough effect, not every such curve was filed as active; inconclusive = small, poorly fitted or top-dose-only effect, or another doubt; inactive = no such curve, though single readings can be large or run the other way
#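 NADH formation kinetics: reaction with 30 uM PGE2 and 1 mM NAD+ (final), 20 nM enzyme, Tris-HCl pH 8 with Tween 20, after 15 min compound preincubation at room temperature. Fluorescence change, last versus first of five reads.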
# Tau FP inhib: tau fibrillization inhibition (FP). P10636. K18 P301L tau heparin fibrillization, Alexa594 FP, 6 h. Potency, µM (titrated, usually from 57.7 µM), inactives show at the top dose activity, negative = inhibition, actives largely listed as inhibitors. hit rate 0.39% among 280,000; also: nearly all actives have a fitted effect of over 55% in size
#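 Compound effects on tau fibrillization are measured by Alexa 594 fluorescence polarization (ex 555, em 632 nm). K18 P301L tau is used at 15 uM with 0.24 uM labeled tracer, and 20 uM heparin induces aggregation over 6 hr at 37 C.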
# NPSR antag: antagonists of human neuropeptide S receptor cAMP signaling; CHO-NPSR cells, cAMP TR-FRET, antagonist mode; Potency, µM (titrated, usually from 38.3 µM), for inactives: at the highest dose activity change, negative = inhibition, actives largely listed as inhibitors; hit rate 1% among 220,000; AID 1461; also: nearly all actives have a fitted effect of over 50% in size
# Target sequence (Q6W5P4 whole entry, looked up): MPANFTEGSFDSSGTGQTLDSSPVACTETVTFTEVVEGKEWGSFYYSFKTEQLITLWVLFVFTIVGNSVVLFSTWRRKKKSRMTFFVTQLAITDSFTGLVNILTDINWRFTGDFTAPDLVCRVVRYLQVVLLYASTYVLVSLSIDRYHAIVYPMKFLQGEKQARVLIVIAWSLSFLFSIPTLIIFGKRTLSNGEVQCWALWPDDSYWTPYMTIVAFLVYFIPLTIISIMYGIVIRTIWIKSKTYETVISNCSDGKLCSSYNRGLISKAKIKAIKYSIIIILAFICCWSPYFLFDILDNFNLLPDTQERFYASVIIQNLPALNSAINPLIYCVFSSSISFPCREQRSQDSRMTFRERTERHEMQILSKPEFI
# * = called active by the depositor; ? = inconclusive; . = no result given; [ ] = dose if it differs, or a comment. Unless noted, calls follow the shape of the dose curve; as a rule, active = well fitted curve in the direction sought with a large enough effect; inconclusive = small, poorly fitted or top-dose-only effect, or another doubt; inactive = no such curve, though single readings can be large; an effect the other way counts as inactive or inconclusive. Unless noted, % is scaled to controls: 0 for no effect and ±100 for the full control effect; potency is read from the fitted curve at half-maximal effect.
SMILES,Tau ThT inhib,Tau fluor cs,ALDH1A1 inh,HPGD block,Tau FP inhib,NPSR antag
Cc1cc2cc(CNC(=O)c3ccc(S(=O)(=O)N4CCCC4)cc3)ccc2n1C,?,-3.8%,20µM*,-6.2%,?,9.1%[46.1 µM]
Cc1ccc(C(=O)NC(=S)Nc2ccc(NC(=O)c3cccc(Cl)c3)cc2)cc1,?,-17.4%,-14.7%,-9.8%,?,5.0%
O=C(Nc1cccc(-c2csc(Nc3ccc(Cl)cc3)n2)c1)c1cc([N+](=O)[O-])cc(C(F)(F)F)c1,?,7.08µM*[quencher],.,.,4.6%,-53.1%
CCOc1ccc(N=Nc2c(=O)[nH]n3c(=O)c4c([nH]c23)CCCC4)cc1,1.78µM*,?,3.8%,?,-6.1%,-31.3%
CCOC(=O)/C(C(=O)Nc1ccc(Br)cc1)=C1/NC(C)(C)Cc2ccccc21,-2.6%,-25.2%,?,-14.6%,-7.9%,-31.8%
N#CCc1ccc(Oc2ncc(C(F)(F)F)cc2Cl)cc1,-3.6%,-6.8%,3.8%,.,-4.7%,-8.4%
CCOC(=O)C1C(=O)C=C(c2cccc(NS(C)(=O)=O)c2)CC1c1ccco1 (stereo unspecified),-16.8%,-17.5%,20µM*,-22.2%,-5.4%,-17.8%[46.1 µM]
COC(=O)c1ccc(NC(=O)Nc2ccc(F)cc2)cc1,?,?,8.8%,-7.4%,?,-17.2%[46.1 µM]
Cc1cc(C)nc(N/N=C/C2=C(N3CCOCC3)C(=C/c3ccccc3)/CC2)n1,6.5%,7.6%,1.0%,17.8µM*,1.6%,?
CCC(C)[C@H](NC(=O)N1CCCCCC1)C(=O)OC (stereo partly specified),-1.5%,3.6%,.,.,-2.0%,0.1%[7.67 µM]
COc1ccc(/C=N/N(Cc2ccccc2)c2ccccc2)cc1O,?,14.1µM*[quencher],-4.5%,.,?,-55.2%
O=C(Nc1ccccc1C(F)(F)F)Nc1cccc2ccccc12,4.6%,5.0%,-1.0%,-22.6%,-3.1%,-10.7%[46.1 µM]
N#CC1=C2SCN(C3CCCCC3)CN2C(=O)CC1c1ccc(Cl)cc1 (stereo unspecified),28.2µM*,-23.6%,.,.,?,.
Cc1cccc2nc(Cn3c(=O)n(CCCC(=O)NCc4ccco4)c(=O)c4ccccc43)cc(=O)n12,-15.1%,-12.2%,20µM*,28.2µM*,2.2%,3.8%
OCC1(Cc2ccccc2)CCCN(Cc2ccc(-c3ccco3)cc2)C1 (stereo unspecified),-23.8%,-8.7%,25.1µM*,.,4.8%,15.4%
CCCC(=O)Nc1ccc(Nc2ccccc2)cc1,?,-15.5%,?,15.8µM*,8.6%,-22.2%
NC(=O)N/N=C/c1coc2ccc(O)cc2c1=O,?,-24.8%,17.8µM*,.,-14.6%,7.2%
COc1cccc(-n2c(-c3ccco3)nc3c(cnn3-c3ccccc3C)c2=O)c1,-14.2%,-19.2%,.,.,-10.3%,.
CCN(CC)c1ccc(O)c(C=Nc2ccc(C)c(C)c2)c1,?,-5.1%,?,.,9.1%,-8.7%
CN(C)c1oc(-c2ccccc2[N+](=O)[O-])nc1C#N,?,-20.2%,10µM*,.,?,-7.9%
COC(=O)c1cc(NC(C)=O)ccc1N1CCOCC1,-2.4%,-5.9%,7.5%,.,-5.4%,17.6%
COc1cc(/C=C(\C#N)c2nc3ccc(C)cc3[nH]2)cc([N+](=O)[O-])c1O,2µM*,8.91µM*[quencher],-6.0%,.,-0.7%,-46.3%
CC(Oc1ccccc1)C(=O)N/N=C/c1ccccn1 (stereo unspecified),-3.3%,-1.5%,9.5%,.,-4.9%,0.8%
CCOc1ccc(NC(=O)C2CC(=O)N(C)C(=Nc3ccc4c(c3)OCO4)S2)cc1 (stereo unspecified),-0.2%,-27.1%,-0.5%,-8.6%,?,-13.9%[46.1 µM]
COc1ccc(/C=C2\SC(=N)N(c3nccs3)C2=O)cc1OC,10µM*,-10.6%,7.0%,?,9.5%,-25.9%
CCC1C(C#N)=C(N)OC2=C1C(=O)CC(C)(C)C2 (stereo unspecified),-10.2%,-4.3%,-11.0%,-21.8%,-7.2%,5.1%[46.1 µM]
Cc1csc(=NC(=O)c2ccccc2)n1Cc1ccco1,-12.2%,-12.4%,3.5%,-15.5%,-4.3%,15.3%[46.1 µM]
CC(=O)Nc1ccc(NC(=O)CCc2c(C)nc3c(c(C)nn3-c3ccccc3)c2C)cc1,-6.4%,-17.1%,.,.,-3.0%,.

# Compound activity as filed in PubChem.
